According to PubChem BioAssay (NCATS):
Results filed as inconclusive are left out. Activity calls are given as the source filed them. The call rests on the fitted dose curve; in most records, active means well fitted cell-killing curve with a large enough effect; inconclusive means small, poorly fitted or top-dose-only effect, or effect the other way; inactive means flat fitted curve, though single readings scatter.

Experiments:
Experiment in all cases: Primary qHTS to identify gynecologic anti-cancer compounds using libraries of approved drugs and bioactive compounds (AID 1345084); further: nearly all actives have a fitted effect of over 55% in size
C33A = conditions: Gynecologic cancer cell panel viability, ATPlite luminescence, 48 h; series mostly up to 57.5 µM
Method in brief: (§1)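 Five-concentration response, 48 h; readout is ATP-driven luciferase luminescence.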

CAOV3 = conditions: Gynecologic cancer cell panel viability, ATPlite luminescence, 48 h; series mostly up to 57.5 µM
Method in brief: as §1

CASKI = conditions: Gynecologic cancer cell panel viability, ATPlite luminescence, 48 h; series mostly up to 57.5 µM
Method in brief: as §1

Es-2 = conditions: Gynecologic cancer cell panel viability, ATPlite luminescence, 48 h; series mostly up to 57.5 µM
Method in brief: as §1

HeLa = conditions: Gynecologic cancer cell panel viability, ATPlite luminescence, 48 h; series mostly up to 57.5 µM
Method in brief: as §1

Hek293T = conditions: Gynecologic cancer cell panel viability, ATPlite luminescence, 48 h, control line for the selectivity index; series mostly up to 57.5 µM
Method in brief: as §1

JEG-3 = conditions: Gynecologic cancer cell panel viability, ATPlite luminescence, 48 h; series mostly up to 57.5 µM
Method in brief: as §1

OV90 = conditions: Gynecologic cancer cell panel viability, ATPlite luminescence, 48 h; series mostly up to 57.5 µM
Method in brief: as §1

PA-1 = conditions: Gynecologic cancer cell panel viability, ATPlite luminescence, 48 h; series mostly up to 57.5 µM
Method in brief: as §1

SKOV3 = conditions: Gynecologic cancer cell panel viability, ATPlite luminescence, 48 h; series mostly up to 57.5 µM
Method in brief: as §1

Tov-21-G = conditions: Gynecologic cancer cell panel viability, ATPlite luminescence, 48 h; series mostly up to 57.5 µM
Method in brief: as §1

Tov112D = conditions: Gynecologic cancer cell panel viability, ATPlite luminescence, 48 h; series mostly up to 57.5 µM
Method in brief: as §1

Measured: Potency

CC(/C=C/C1=CC2=CC(=O)C(C)(O)C(O)C2=CO1)=C\C(C)CCO (stereo not drawn)
inactive: C33A | CAOV3 | CASKI | Es-2 | HeLa | Hek293T | JEG-3 | OV90 | PA-1 | SKOV3 | Tov-21-G | Tov112D

C/C=C/c1cc(OC)c2c(c1)[C@@H](C)[C@@H](c1ccc(O)c(OC)c1)O2
inactive: C33A | CAOV3 | CASKI | Es-2 | HeLa | Hek293T | JEG-3 | OV90 | PA-1 | SKOV3 | Tov-21-G | Tov112D

CC(C)C(=O)OC[C@H]1O[C@H](O[C@H]2O[C@H](CO)[C@@H](O)[C@H](O)[C@H]2O)[C@H](O)[C@@H](O)[C@@H]1O
inactive: C33A | CAOV3 | CASKI | Es-2 | HeLa | Hek293T | JEG-3 | OV90 | PA-1 | SKOV3 | Tov-21-G | Tov112D

COc1cc2c(cc1O)[C@H](c1ccc(O[C@@H]3O[C@H](CO)[C@@H](O)[C@H](O)[C@H]3O)c(OC)c1)[C@@H](CO)[C@](O)(CO)C2
inactive: C33A | CAOV3 | CASKI | Es-2 | HeLa | Hek293T | JEG-3 | OV90 | PA-1 | SKOV3 | Tov-21-G | Tov112D
